Test results from PubChem BioAssay (NCI).
Compounds without any hit were thinned out: in the full panel of roughly 83,000, 20% have a hit.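 Each cell line was grown in a 96-well plate and treated with one concentration of compound for 48 hours. Values below 10 were considered active.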 A number with no mark means an inactive call. Activity calls are given as the source filed them.

test system: T-47D breast; assay: NCI-60 one-dose screen, 48 h (100 = growth as untreated, 0 = no growth, -100 = all killed); settings: 10 µM unless noted
Protocol: Growth inhibition of the T-47D human tumor cell line is measured as a screen for anti-cancer activity. Cells are grown in 96 well plates and exposed to the test compound for 48 hours. Compounds are tested at a single concentration, which is 10^-5 M for most compounds. The reported endpoint is percent growth (GI% or GIPRCNT), where numbers from 0 - 100% represent growth inhibition, and numbers from -100% - 0 represent cell death. For example, a value of 40 represents 60% growth inhibition. A value of 0 means no net growth occurred over the course of the experiment. A value of -40 indicates 40% of cells at the beginning of the experiment died by the end of the experiment. A value of -100 means all cells are dead at the end of the experiment.
NCI-60 Human Tumor Cell Lines Screen was performed using the standard one-dose NCI protocol, which is described in more detail at https://dtp.cancer.gov/discovery_development/nci-60/default.htm.
Compounds with GIPRCNT values below 10 were considered active. Activity score was based on GIPRCNT using the following formula: […]
Score is 0 for GIPRCNT values of 100 or above, 50 for GIPRCNT values of 0, and 100 for GIPRCNT values of -100.

Question: With `CNC(=O)Nc1ccc(-c2ccc3ncnc(Nc4cccc(Cl)c4)c3c2)cc1` as the molecule, how does the growth read?
Answer: Its growth is -4.13% (active).

Question: `O=C1NC(=O)C(c2coc3cc(Br)ccc23)=C1c1c[nH]c2ccccc12` was tested. Which growth did it give?
Answer: Its growth is 34.7%.

Question: How did the growth turn out when `COCCn1cc(-c2nc(-c3c[nH]c4ncccc34)cs2)c2ccccc21` was run?
Answer: The growth was 4.79% (active).

Question: Which growth does the source give for `COc1cc(C[C@H]2COc3cc(O)cc(O)c3C2=O)ccc1O` here?
Answer: Its growth is 31.3%.

Question: How did the growth turn out when `C#CCOc1cccc(Nc2ncnc3cc(NC(=O)CCl)ccc23)c1` was run?
Answer: The growth was -48.9% (active).

Question: `O=c1oc2c(cnc3ccccc32)cc1-c1cccc(Cl)c1` was tested. Which growth did it give?
Answer: Its growth is 107%.

Question: Which growth does the source give for `Clc1ccc(-c2nc(C(Cl)Cl)nc3cc(-c4ccccc4)nn23)cc1` here?
Answer: The growth was 55.3%.

Question: `C(=C(\C1=NCCN1)n1ccc2ccccc21)/c1ccccc1` was tested. Which growth did it give?
Answer: Its growth is 90.3%.

Question: Which growth does the source give for `Cc1ncc(C(=O)Nc2ccc(CN3CCN(C)CC3)c(C(F)(F)F)c2)cc1C#Cc1cnc(N)c2ccc(C#N)cc12` here?
Answer: Its growth is 19%.

Question: `CS(=O)/C(C#N)=C\C=C\c1cccc(Cl)c1` (stereo not given) was tested. Which growth did it give?
Answer: Its growth is 16.5%.

Question: Which growth does the source give for `COc1ccc(-c2cn(Cc3cc4ccccc4s3)nn2)cc1OCCN1CCCCC1` here?
Answer: Its growth is 85.1%.

Question: How did the growth turn out when `Cc1nc2sc(C(=O)Nc3ccccn3)c(N)c2cc1C(C)O` (stereo not given) was run?
Answer: Its growth is 73.1%.

Question: For `CCOC(=O)CNC1=C(Cl)C(=O)N(Cc2ccc(Cl)cc2)C1=O`, which growth is on record?
Answer: Its growth is 93.3%.

Question: `COc1ccc(C/C(C)=C(\c2ccc(O)cc2)c2ccc(OCCN3CCCCC3)cc2)cc1` was tested. Which growth did it give?
Answer: Its growth is 53.8%.

Question: For `COc1cc(-c2ccc[nH]2)[nH]c1/C=C1\N=C(C)C(CC(=O)OCC(C)(C)C)=C1C`, which growth is on record?
Answer: The growth was -58.7% (active).

Question: `Cc1nn(-c2ccc([N+](=O)[O-])cc2)c2ncnc(N/N=C/c3ccccc3O)c12` was tested. Which growth did it give?
Answer: The growth was 11.6%.

Question: `c1ccc(Nc2nc3c(s2)CCc2c[nH]cc2-3)nc1` was tested. Which growth did it give?
Answer: The growth was 11%.

Question: Which growth does the source give for `CN1c2ccccc2S(=O)(=O)n2c(SCC(=O)Nc3nc4ccc(F)cc4s3)nnc21` here?
Answer: Its growth is 112%.

Question: Which growth does the source give for `CC(C)(C)OC(=O)CN1CCc2c(sc3ncnc(N4CCN(c5ccc(F)cc5)CC4)c23)C1` here?
Answer: The growth was 63.9%.

Question: For `Cn1c2ccccc2c2c3c(c4c5cc(Br)ccc5n(C)c4c21)C(=O)N(O)C3=O`, which growth is on record?
Answer: The growth was -11.2% (active).

Question: Which growth does the source give for `O=C(/C=C/C12c3ccccc3C(c3ccccc31)C1C(=O)NC(=O)C12)c1ccco1` (stereo not given) here?
Answer: The growth was 18.6%.

Question: For `COc1ccc(/C=N/Nc2c3ccccc3nc3ccccc23)cc1`, which growth is on record?
Answer: Its growth is 87.5%.

Question: `COc1ccc2[nH]cc(-c3nonc3-c3c[nH]c4ccc(Br)cc34)c2c1` was tested. Which growth did it give?
Answer: The growth was 3.83% (active).

Question: With `COc1cccc(-c2cn3nc(-c4cn(C)c5ccccc45)sc3n2)c1` as the molecule, how does the growth read?
Answer: The growth was 89.9%.

Question: For `Cc1c2cnccc2c(C)c2c1c1cc(CO)ccc1n2C`, which growth is on record?
Answer: Its growth is -21.2% (active).

Question: For `CC(=O)Nc1sc2c(c1-c1nc3ccccc3s1)CNC2`, which growth is on record?
Answer: Its growth is 4.49% (active).

Question: How did the growth turn out when `Cc1cc2oc(/C=C/c3ccccc3)cc(=O)c2c(C)c1Cl` was run?
Answer: The growth was 87%.

Question: With `CN(C)CCC(CCN(C)C)(C(=O)O)c1ccccc1` as the molecule, how does the growth read?
Answer: Its growth is 104%.

Question: With `N[C@@H]1CCC[C@H]1NCCCCN1C(=O)c2cccc3cc([N+](=O)[O-])cc(c23)C1=O` as the molecule, how does the growth read?
Answer: The growth was 38.1%.

Question: `Cc1cn(C)cn1` was tested. Which growth did it give?
Answer: Its growth is 104%.

Question: Which growth does the source give for `O=C(NCCN1CCOCC1)OCc1ccc2c(Cl)cc(Cl)c(O)c2n1` here?
Answer: The growth was 74.8%.

Question: `CCOC(=O)CC1CSC(N/N=C/c2ccc(F)c(Br)c2)=N1` (stereo not given) was tested. Which growth did it give?
Answer: The growth was 93.7%.

Question: `CN(C)Cc1ccc(NC(=O)c2cncc(C#Cc3cnc(N)c4ncccc34)c2)cc1C(F)(F)F` was tested. Which growth did it give?
Answer: Its growth is 99%.

Question: `CCOC(=O)c1c(NC(=O)c2ccccc2)sc2c3c(ccc12)OCN(C)C3` was tested. Which growth did it give?
Answer: The growth was -10.1% (active).

Question: Which growth does the source give for `O=C1CCC(C(=O)N/N=C/c2cc(F)ccc2F)N1` (stereo not given) here?
Answer: Its growth is 97.2%.

Question: For `O=C(c1cccc(N2CCOCC2)n1)c1c[nH]c2ccccc12`, which growth is on record?
Answer: The growth was 70.7%.

Question: With `CN(C)CCCC1(c2ccc(F)cc2)OCc2cc(-c3csc4ccccc34)ccc21` (stereo not given) as the molecule, how does the growth read?
Answer: Its growth is 26.4%.

Question: How did the growth turn out when `COc1ccc(C=Nc2c(C(=O)Nc3cccc(Cl)c3C)sc3nc(C)c(C(=O)/C=C/c4ccc(OC)cc4)cc23)cc1` was run?
Answer: Its growth is 24.3%.

Question: Which growth does the source give for `Clc1ccc(Nc2nnc(CNc3ccccc3)c3ccccc23)cc1` here?
Answer: The growth was 2.82% (active).

Question: With `CCOC(=O)C/C(=N\Nc1cc(=O)[nH]c2ccc(C)cc12)C(=O)OCC` as the molecule, how does the growth read?
Answer: Its growth is 107%.
